4MU fluor: compound fluoresces in the 4-MU spectral region; max dye-equivalent concentration, M; compound autofluorescence, 340/450 nm, 4-MU equivalents; hits give high values; actives 11% (n = 59,000); in the data active = max dye-equivalent concentration above about 10 nM; inconclusive = mostly about 1.1 nM to 9.6 nM
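Compounds in 100 mM Tris, pH 8.0, incubated 15 min at room temperature, then fluorescence read at 340 nm excitation/450 nm emission. Signal converted to 4-MU dye-equivalent concentration using an on-plate six-point 4-MU standard curve.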
AID923: qHTS Assay for Allosteric/Competitive Inhibitors of Caspase-1: Spectroscopic Profiling in AFC Spectral Region. actives 1.1% (n = 75,000). Potency, µM (series often up to 57.5 µM), inactives show top-dose fluorescence increase, most hits filed as activators. compound fluorescence, AFC spectral region (405/520 nm). AID 923, 2007; note: potency is the fitted concentration of half-maximal effect; 0% is about no effect
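Baseline compound fluorescence (AFC region, 405 nm ex/520 nm em) taken from the intercept of kinetic reads with 50 nM caspase-1 and 5 uM Ac-WEHD-AFC; normalized to an on-plate AFC standard curve; compounds titrated up to 57 uM.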
HADH2 inh: blocks human hydroxyacyl-CoA dehydrogenase type II. AID 886. recombinant HADH2, NADH fluorescence, beta-hydroxybutyryl-CoA. Potency, µM (series often up to 57.1 µM), without a hit: top-dose activity change, negative = inhibition, actives largely listed as inhibitors. actives 3.4% (n = 73,000). Q99714; note: potency is the fitted concentration of half-maximal effect; % is set by controls: 0 for no effect and ±100 for the full control effect; nearly all actives have a fitted effect of over 60% in size
Target sequence (Q99714 whole entry, looked up, one chain of several): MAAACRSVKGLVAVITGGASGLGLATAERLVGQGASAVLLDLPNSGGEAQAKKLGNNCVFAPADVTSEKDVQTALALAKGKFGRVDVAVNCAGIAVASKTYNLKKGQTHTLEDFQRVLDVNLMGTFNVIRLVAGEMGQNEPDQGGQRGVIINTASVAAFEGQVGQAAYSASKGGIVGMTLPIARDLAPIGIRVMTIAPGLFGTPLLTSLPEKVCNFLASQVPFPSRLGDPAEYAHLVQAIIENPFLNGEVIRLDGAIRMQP
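Read-out: 360 nm excitation, 450 nm emission, kinetic over 4 min. Conditions: His-tagged human HADH2 20 nM, pH 9.0 Tris with Tween-20, 1 mM NAD+, 90 uM beta-hydroxybutyryl-CoA.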
CRE-bla Fsk: CRE-bla signaling modulation under forskolin stimulation; CHO CRE-bla reporter (cAMP response element driving beta-lactamase), forskolin EC10, beta-lactamase ratio; Potency, µM (titrated, usually from 38.2 µM), inactives show top-dose activity change, negative = inhibition, usual class: activators; actives 2.5% (n = 71,000); AID 662; active = well fitted activation curve with a large enough effect in the signal ratio, with a control signal flat, not every such curve was filed as active; inconclusive = small, poorly fitted or top-dose-only effect, or effect the other way, or a change in a side signal; the % refers to the signal ratio; note: potency is the fitted concentration of half-maximal effect; % of control where 0% means no effect
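CHO CRE-bla cells, overnight plating in Opti-MEM with 0.5% dialyzed FBS; cpd titration + EC10 NKH 477, 3 h 37 °C; CCF4 2 h RT; ex 405/em 460 vs 530 ratio → %Activity, AC50.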
HSD17B inh: HSD17B dehydrogenase inhibition; recombinant HSD17B10, NADH fluorescence kinetic; Potency, µM (highest dose often 57.1 µM), for the others: at the highest dose activity change, negative = inhibition, hits mostly inhibitors; Q99714; actives 7.6% (n = 75,000);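 note: the protocol describes HADH2 (HSD17B10) and not the HSD17B4 of the title; potency is the fitted concentration of half-maximal effect; % is set by controls: 0 for no effect and ±100 for the full control effect; nearly all actives have a fitted effect of over 70% in size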
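Activity followed as NADH fluorescence increase (ex 360, em 450 nm) every 30 seconds for 4 min, using final 90 uM beta-hydroxybutyryl CoA and 1 mM NAD+. Recombinant His-tagged enzyme, 20 nM, pH 9.0 Tris buffer, 15 min compound preincubation.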
A350 autofl: A350 region autofluorescence; Compound autofluorescence, 340/450 nm, Alexa 350 dye-equivalents; hits give high values; max dye-equivalent concentration, M; actives 11% (n = 59,000); AID 590; in the data active = max dye-equivalent concentration above about 10 nM; inconclusive = mostly about 1.1 nM to 9.6 nM
The depositor's hits bear a star; i = inactive; ? = inconclusive; . = no result given; [ ] = another dose, or the depositor's remark. Sampled rows, rich in hits. Any-hit rate of the full collection: about 14%. Unless noted, calls come from the whole dose curve; as a rule, active = well fitted curve in the direction sought with a large enough effect; inconclusive = small, poorly fitted or top-dose-only effect, or another doubt; inactive = no such curve, though single readings can be large; an effect the other way counts as inactive or inconclusive.

SMILES	4MU fluor	AID923	HADH2 inh	CRE-bla Fsk	HSD17B inh	A350 autofl
C=C(C)C(=O)OCC1CN2C(CCC(C)C2c2ccc(Br)cc2)C(=O)O1 (configuration not stated)	.	0%[11.5 µM]	9%[11.4 µM]	.	1%[11.4 µM]	.
Cc1ccc2nc(-c3ccc(S(=O)(=O)N4CCOCC4)cc3)cn2c1	2.2e-08M*	-3%	?	-3%	7.9µM*	2e-08M*
Cc1cc2cc(CN(CCCO)S(=O)(=O)c3cccc4nsnc34)c(=O)[nH]c2cc1C	i	0%	-2%	?	-5%	i
O=C(CSc1nnc(-c2ccccc2)o1)c1nnc(-c2ccccc2)o1	i	1%	?	?	25µM*	i
O=C(c1ccncc1)N1CCC2(CCCN(c3ccccn3)C2)CC1	i	2%	0%	0%	?	i
CC12CC[C@@H]3c4ccc(OS(=O)(=O)O)cc4CC[C@H]3C1CCC2=O (some centres not stated)	i	0%[25.7 µM]	-1%[25.6 µM]	-2%[17.1 µM]	3%[25.6 µM]	i
c1ccc(-n2nnnc2SCc2cn3cccnc3n2)cc1	1e-07M*	-1%	25µM*	?	32µM*	1.4e-07M*
COc1ccc(N(CC(=O)NCc2cccs2)S(=O)(=O)c2c(C)n[nH]c2C)cc1	i	-1%	0%	-15%	8%	i
CCCCCn1c(CN2CCN(c3cc(Cl)ccc3C)CC2)nc2c1c(=O)[nH]c(=O)n2C	i	-1%	-7%	?	-3%	i
O=c1[nH]c(NCCCO)nc2c1C1(CCCC1)Cc1ccccc1-2	.	-3%	?	-11%	3.2µM*	.
COc1cc(C2C(C(C)=O)=C(O)C(=O)N2c2ccc(Br)cn2)ccc1O (configuration not stated)	i	.	.	.	.	i
CCn1c(=O)c2c(nc(SCc3ccccn3)n2C)n(C)c1=O	i	0%	-2%	?	-7%	i
Cc1ccc(C(=O)OCc2cc3ccccc3[nH]c2=O)cc1	i	0%	2%	?	3%	i
CC1(C)CC(=O)c2c(nn(-c3ccccc3)c2N)C1	i	0%	8%	?	10%	i
Cc1cc(-c2ccccc2)nn1-c1nc2c(c(=O)[nH]c(=O)n2C)n1C	?	1%	-7%	?	25µM*	?
O=C(NCc1ccccn1)c1ccc(=O)oc1	5.1e-08M*	.	.	.	.	5.7e-08M*
N#CC1=C2SCN(Cc3ccco3)CN2C(=O)CC1c1cccc2ccccc12 (configuration not stated)	i	0%	3.2µM*	-7%	25µM*	i
CCn1c(SCC(=O)N2CCCCC2)nnc1-c1ccc(S(=O)(=O)N2CCN(C)CC2)cc1	i	0%	9%	2%	25µM*	i
COc1ccc(-c2coc3ccc(O[C@@H]4O[C@@H](COC(C)=O)[C@@H](OC(C)=O)[C@@H](OC(C)=O)[C@H]4OC(C)=O)c(OC(C)=O)c3c2=O)cc1	i	.	-3%	10%	.	i
COc1ccc(S(=O)(=O)N(Cc2ccc(OC)c(OC)c2)Cc2ccco2)cc1	?	1%	1%	?	-20%	1e-08M*
Cc1cc(=O)[nH]c(Nc2cccc(C(F)(F)F)c2)n1	i	1%	9%	-29%	-4%	i
CN1CCN(CCCCOc2ccc(F)cc2)CC1	i	.	.	.	.	i
CC1CCCC(C(=O)O)N1C(=O)CCSC(=O)c1ccccc1 (configuration not stated)	2.5e-08M*	4%	-6%	-12%	-1%	3e-08M*
CC1(C)OC(C(O)(c2cc(C(F)(F)F)cc(C(F)(F)F)c2)c2cc(C(F)(F)F)cc(C(F)(F)F)c2)C(C(O)(c2cc(C(F)(F)F)cc(C(F)(F)F)c2)c2cc(C(F)(F)F)cc(C(F)(F)F)c2)O1 (configuration not stated)	.	0%[11.5 µM]	-2%[11.4 µM]	.	3%[11.4 µM]	.
COC(=O)c1c(-c2ccccc2)csc1NC(=O)c1ccco1	3.4e-07M*	-3%	?	?	32µM*	4.4e-07M*
SMILES	4MU fluor	AID923	HADH2 inh	CRE-bla Fsk	HSD17B inh	A350 autofl
COC(=O)c1cnn(-c2ccc(C)c(C)c2)c1-n1cccc1	2.5e-08M*	-2%	-14%	24%	-7%	3.1e-08M*
Cc1nc(N2CCN(S(=O)(=O)c3cccc4nonc34)CC2)c2c3c(sc2n1)CCCC3	2.6e-08M*	0%	13%	-2%	3%	2.9e-08M*
N#Cc1cccc(-c2nccc(-n3ccnc3)n2)c1	i	-1%	7.9µM*	2.5µM*	?	i
CCN(CC)C(=O)COc1ccc(Br)cc1Cl	i	0%	16%	0%	4%	i
COc1cc2nc(C3CC3)n(NC(=O)c3ccc(Cl)cc3)c(=O)c2cc1OC	?	0%	-6%	0%	-6%	?
COc1nnc(-c2ccc(N3CCOCC3)c(NC(=O)c3ccco3)c2)c2ccccc12	i	0%	-4%	2µM*	8%	i
CCC/C=C(\CCC)C(NS(=O)(=O)c1ccc(C(F)(F)F)cc1)c1ccc(-c2ccccc2)cc1 (configuration not stated)	.	-2%	18%	28%	-9%	.
COc1ccccc1-c1nnc(SCc2nc3ccccc3[nH]2)n1C	i	-2%	9%	?	18%	i
CN1CCN(c2ncncc2-c2ccccc2Cl)CC1	i	2%	?	-9%	-16%	i
CC(=O)Nc1ccc(-c2cc(C(=O)O)c3cc4ccccc4cc3n2)cc1	1.8e-07M*	0%[11.5 µM]	-16%[11.4 µM]	-5%[7.6 µM]	4µM*	1.9e-07M*
CCC1=C2CC[C@H]3C(=O)N(C)C(=O)[C@H]3[C@H]2[C@@]2(C)C(=NCC(=O)OC)OC(=O)N2C1=O	.	2%	.	.	6%	.
C[C@]12C=CC(=O)C=C1CC[C@@H]1[C@H]3C[C@@H](O)[C@](O)(C(=O)CO)[C@@]3(C)C[C@H](O)[C@]12F	i	-1%[25.7 µM]	0%[25.6 µM]	0%[17.1 µM]	?	i
CN(Cc1ccco1)c1cc(-c2ccccc2Cl)ncn1	i	1%	13%	?	-26%	i
CSc1nc(NC(C)C)nc(N2CCOCC2)n1	i	1%	-2%	?	9%	i
Nc1ccc(F)cc1F	.	-1%	-1%	-6%	1%	.
COc1ccc(OC)c(/C=N/c2oc(-c3ccco3)c(-c3ccco3)c2C#N)c1	?	13%	20µM*	?	25µM*	?
CC(C)C=O	.	-1%	-3%	-9%	1%	.

High-throughput results: PubChem, National Center for Advancing Translational Sciences (NCATS)
